# Reference: PubChem BioAssay
# Several values for one entry are separate records, joined by “and”; a condition that tells them apart may be missing. Identical values can stand only once. Inconclusive results are not listed. Activity calls are given as the source filed them. Unless noted, the limit is not given here; nearly all actives have AC50 up to about 26 µM.
# Assays:
# [1] = growth inhibition of DIPG glioma cells, dose response, cell-based, SU-DIPG-XVII, MIPE5.0, CellTiter-Glo, qHTS (AID 1347060); settings: SU-DIPG-XVII viability, CellTiter-Glo ATP luminescence;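 as to AC50: cells exposed to compound for 48 hours before viability readout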
# [2] = growth inhibition of DIPG glioma cells, dose response, cell-based, SU-DIPG-XIII, MIPE5.0, CellTiter-Glo, qHTS (AID 1347064; cut-off not given, nearly all actives have AC50 up to about 23 µM;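 as to AC50: cells exposed to compound for 48 hours before the viability read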); settings: SU-DIPG-XIII viability, CellTiter-Glo ATP luminescence
# [3] = viability loss in pontine glioma line – cell-based, SU-DIPG-XXV, MIPE5.0, CellTiter-Glo, qHTS, dose response (AID 1347065); settings: CellTiter-Glo ATP luminescence;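 also: cells exposed to compound for 48 hours before ATP readout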
# [4] = sensitizers of A549 cells to miR-34 induction, primary screen, imaging, A549 dox-inducible miR-34, nuclei and caspase counts (AID 1347080;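 active = compounds whose cell count with miR-34 switched on is under 0.7 times the count with it off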); settings: A549 miR-34 inducible, Hoechst nuclei count, 48 h
# [5] = survival rescue of mitochondrial mutant cells in low glucose, primary screen, MELAS cybrids, Rieske KO mouse fibroblasts, CellTiter-Glo (AID 1508586;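 active = mean z-score across replicates of 1.96 or higher in either the MELAS or the Rieske mutant cell line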;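 also: z relative to plate mean and SD of compound and empty wells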)
# [6] = SU-DIPG-XXV glioma cell viability, MIPE5.0 library, qHTS (AID 1347068; cut-off not given, nearly all actives have IC50 up to about 30 µM;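 as to IC50: cells exposed to compound for 48 hours before viability readout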)
# [7] = JHH-DIPG-1 glioma cell viability, MIPE5.0 library, CellTiter-Glo luminescence, qHTS (AID 1347067); settings: JHH-DIPG-1 glioma viability, CellTiter-Glo ATP luminescence;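 also: cells exposed to compound for 48 hours before readout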
# [8] = LFS_MB_P medulloblastoma growth inhibition, cell-based, chromothripsis tumors, cisplatin or BGB combos (AID 1671449; in the data active = inhibition above about 80%;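 also: cells exposed for 96 hours; 0% = vehicle DMSO and 100% = killing by high DMSO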); settings: LFS_MB_P medulloblastoma cells
# [9] = HDN33 neuroblastoma growth inhibition, cell-based, chromothripsis tumors, cisplatin or BGB combos (AID 1671450; in the data active = inhibition above about 80%;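 also: cells exposed to compound for four days; 0% = vehicle DMSO and 100% = cell killing by high DMSO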); settings: HDN33 neuroblastoma cells, stronger effect = higher value
# [10] = ICB984 medulloblastoma cell growth inhibition, synergistic combos for chromothripsis tumors, cisplatin or BGB combos (AID 1671451; call rule not given here;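 also: cells exposed for 96 hours before readout; 0% = vehicle DMSO and 100% = killing by high DMSO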); settings: ICB984 medulloblastoma cells, drug combinations, stronger effect = higher value
# [11] = LFS_MB_1R medulloblastoma cell growth inhibition, synergistic combos for chromothripsis tumors, cisplatin or BGB combos (AID 1671452; in the data active = inhibition above about 80%;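 also: cells exposed for 96 hours before readout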); settings: LFS_MB_1R medulloblastoma cells, stronger effect = higher value
# [12] = HTB85 osteosarcoma cell growth inhibition, synergistic combos for chromothripsis tumors, BGB or cisplatin IC20 combos (AID 1671453; in the data active = inhibition above about 80%;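 also: cells exposed for 96 hours before readout; 0% = vehicle DMSO and 100% = high DMSO killing control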); settings: HTB85 osteosarcoma cells, drug combinations, stronger effect = higher value
# [13] = CRL2098 osteosarcoma cell growth inhibition, synergistic combos for chromothripsis tumors, BGB or cisplatin IC20 combos (AID 1671454; in the data active = inhibition above about 80%;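 also: cells exposed for 96 h before readout; 0% = vehicle DMSO and 100% = killing by high DMSO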); settings: CRL2098 osteosarcoma cells, drug combinations, stronger effect = higher value
# [14] = HD-MB03 medulloblastoma cell growth inhibition, synergistic combos for chromothripsis tumors, BGB or cisplatin IC20 combos (AID 1671455; in the data active = inhibition above about 83%;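 also: 0% = vehicle DMSO and 100% = high DMSO as cytotoxic control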); settings: HD-MB03 medulloblastoma cells, stronger effect = higher value
# [15] = UWB1.289 ovarian carcinoma cell growth inhibition, synergistic combos for chromothripsis tumors, BGB or cisplatin combos (AID 1671456; in the data active = inhibition above about 80%;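 also: cells exposed to compound for four days; 0% = vehicle DMSO and 100% = killing by high DMSO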); settings: UWB1.289 ovarian carcinoma cells, stronger effect = higher value
# [16] = MDA-MB-436 breast carcinoma cell growth inhibition, synergistic combos for chromothripsis tumors, BGB or cisplatin combos (AID 1671458; call rule not given here;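 also: cells exposed for 96 hours; 0% = vehicle DMSO and 100% = killing by high DMSO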); settings: MDA-MB-436 breast carcinoma growth inhibition, drug combinations, stronger effect = higher value
# [17] = growth inhibition of BT084 medulloblastoma cells, cell-based, ICGC_MB145, cisplatin and BGB IC40 combos (AID 1671461; in the data active = inhibition above about 80%;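 also: cells exposed to drugs for 96 hours; 0% = vehicle DMSO and 100% = high DMSO full killing control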); settings: drug combinations, stronger effect = higher value
# [18] = growth inhibition of RCMB18 medulloblastoma cells, cell-based, cisplatin and BGB IC40 combos (AID 1671462; in the data active = inhibition above about 80%;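 also: cells exposed to compound for four days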); settings: stronger effect = higher value
# [19] = growth inhibition of CRL1545 osteosarcoma cells, cell-based, cisplatin and BGB IC20 combos (AID 1671464; in the data active = inhibition above about 80%;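 also: cells exposed to compound for 96 hours before readout; 0% = vehicle DMSO and 100% = high DMSO killing control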); settings: at 0.5 µM, stronger effect = higher value
# [20] = stronger effect = lower value, cell number ratio, induced over uninduced
# [21] = measured here: relative caspase fold change +Dox/-Dox
# [22] = measured here: total cells with miR-34 induction, stronger effect = lower value
# [23] = measured here: total cells without miR-34 induction
# [24] = measured here: combination with BGB IC40, at 0.05 µM
# [25] = measured here: combination with cisplatin, at 0.5 µM
compound,measurement,setting,value
COc1ccc(CNC(=O)Nc2ncc([N+](=O)[O-])s2)cc1,AC50,[1],18.6 µM (active)
same,AC50,[2],20.9 µM (active)
same,AC50,[3],20.9 µM (active)
same,fold change,[4]; [20],1.06 (inactive)
same,fold change,[4]; [21],0.577
same,cell count,[4]; [22],5600
same,cell count,[4]; [23],5270
same,z-score,"[5]; MELAS cybrid survival, CellTiter-Glo 48 h, stronger effect = higher value",-0.43 (inactive)
same,z-score,"[5]; Rieske KO mouse fibroblast survival, CellTiter-Glo 72 h",-0.202
C[N+](C)(C)CC(=O)O,outcome,[1],inactive
same,outcome,[2],inactive
same,outcome,[3],inactive
same,outcome,[6],inactive
[2H]C([2H])([2H])C(O)([C@@H](C)/C=C/[C@@H](C)[C@H]1CC[C@H]2/C(=C/C=C3C[C@@H](O)C[C@H](O)C3)CCC[C@]12C)C([2H])([2H])[2H],outcome,[1],inactive
same,outcome,[2],inactive
same,outcome,[7],inactive
Fc1ccc(-c2nc(-c3ccccc3F)[nH]c2-c2ccncc2)cc1,outcome,[1],inactive
same,outcome,[2],inactive
same,outcome,[7],inactive
same,outcome,[6],inactive
O=[N+]([O-])c1ccc(-c2nc(-c3ccc(F)cc3)c(-c3ccncc3)[nH]2)cc1,AC50,[1],26.3 µM (active)
same,AC50,[2],18.6 µM (active)
same,AC50,[3],26.3 µM (active)
same,outcome,[6],inactive
same,fold change,[4]; [20],1.15 (inactive) and 0.939 (inactive)
same,fold change,[4]; [21],1.13 and 1.14
same,cell count,[4]; [22],4420 and 5750
same,cell count,[4]; [23],3850 and 6120
Fc1ccc(-c2csc3ncnc(NCc4ccc5c(c4)OCO5)c23)cc1,AC50,[1],20.9 µM (active)
same,AC50,[2],16.6 µM (active)
same,AC50,[7],18.6 µM (active)
same,outcome,[6],inactive
COc1cc(C)[nH]c(=O)c1CN1CCc2c(Cl)cc([C@H](OC)C3COC3)c(Cl)c2C1=O,outcome,[1],inactive
same,outcome,[2],inactive
same,outcome,[7],inactive
same,outcome,[6],inactive
CC(C)(C(=O)NCC(F)(F)C(F)(F)F)C(=O)N[C@@H]1C(=O)Nc2ccccc2-c2ccccc21,outcome,[1],inactive
same,outcome,[2],inactive
same,outcome,[7],inactive
same,outcome,[6],inactive
CS(=O)(=O)Nc1cc2occ(NC=O)c(=O)c2cc1Oc1ccccc1,outcome,[1],inactive
same,outcome,[2],inactive
same,outcome,[7],inactive
same,outcome,[6],inactive
CNCCN(C)Cc1cn[nH]c1-c1ccc(OC2CC(OCCC3CCOCC3)C2)cc1 (stereo unspecified),outcome,[1],inactive
same,outcome,[2],inactive
same,outcome,[7],inactive
same,outcome,[6],inactive
CCn1c(=O)c(-c2ccc(-c3cncc(C)n3)cc2Cl)cc2cnc(NCCC3CCN(C)CC3)nc21,outcome,[1],inactive
same,outcome,[2],inactive
same,outcome,[7],inactive
same,IC50,[6],1.86 µM (active)
CON(C)C(=O)N1N=C(c2cc(F)ccc2F)S[C@@]1(CCCN)c1ccccc1,AC50,[1],0.00525 µM (active)
same,AC50,[3],0.00934 µM (active)
C[C@H]1CN(C2COC2)CCN1c1ccc(Nc2cc(-c3ccnc(N4CCn5c(cc6c5CC(C)(C)C6)C4=O)c3CO)cn(C)c2=O)nc1,outcome,[1],inactive
same,outcome,[2],inactive
same,outcome,[7],inactive
same,outcome,[6],inactive
CC(C)[C@H]1C(=O)N[C@@H](CCCN=C(N)N)C(=O)NCC(=O)N[C@@H](CC(=O)O)C(=O)N[C@H](Cc2ccccc2)C(=O)N1C,outcome,[1],inactive
same,outcome,[2],inactive
same,outcome,[7],inactive
same,outcome,[6],inactive
COc1cc(-c2cc(-c3ccc(N4CCNCC4)cc3)cnc2C)cc(OC)c1OC,outcome,[1],inactive
same,outcome,[2],inactive
same,outcome,[6],inactive
Nc1n[n+]([O-])c2ccccc2[n+]1[O-],outcome,[1],inactive
same,outcome,[2],inactive
same,outcome,[6],inactive
CC(C)Cc1ccc([C@@H](C)C(=O)NS(C)(=O)=O)cc1,outcome,[1],inactive
same,outcome,[2],inactive
same,outcome,[6],inactive
NC(=O)c1nc(F)c[nH]c1=O,outcome,[1],inactive
same,outcome,[2],inactive
same,outcome,[7],inactive
same,outcome,[6],inactive
same,inhibition,"[8]; at 0.5 µM, stronger effect = higher value",-5.96% (inactive)
same,inhibition,"[8]; measured here: combination with BGB IC20, at 0.005 µM",-6.89%
same,inhibition,"[8]; measured here: combination with BGB IC40, at 0.005 µM",86.3%
same,inhibition,[8]; [24],2.5%
same,inhibition,"[8]; measured here: combination with cisplatin, at 0.5 µM, stronger effect = higher value",-12.3%
same,inhibition,"[8]; measured here: combination with cisplatin, at 5 µM, stronger effect = higher value",-15%
same,inhibition,"[9]; BGB combo, at 5 µM",-13.7%
same,inhibition,[9]; at 0.5 µM,0.69% (inactive)
same,inhibition,"[9]; cisplatin combo, at 5 µM",-13.9%
same,inhibition,"[9]; measured here: with BGB IC20 combination, at 0.5 µM",-3.64%
same,inhibition,"[9]; measured here: with cisplatin IC20 combination, at 0.5 µM",-5.09%
same,inhibition,"[9]; single agent, at 5 µM",9.18%
same,inhibition,"[10]; BGB IC20 combo, at 0.005 µM",-3.29%
same,inhibition,"[10]; BGB IC40 combo, at 0.005 µM",-2.11%
same,inhibition,"[10]; BGB IC40 combo, at 0.05 µM",0.125%
same,inhibition,[10]; at 0.5 µM,0.29% (inactive)
same,inhibition,"[10]; cisplatin combo, at 0.05 µM",-4.93%
same,inhibition,"[10]; cisplatin combo, at 0.5 µM",4.34%
same,inhibition,"[10]; cisplatin combo, at 5 µM",4.92%
same,inhibition,"[10]; measured here: 5 uM single agent, at 5 µM",-8.47%
same,inhibition,[11]; at 0.5 µM,1.01% (inactive)
same,inhibition,[11]; [24],2.61%
same,inhibition,[11]; [25],-16.3%
same,inhibition,"[11]; measured here: combination with cisplatin, at 5 µM",16.6%
same,inhibition,[12]; at 0.5 µM,1.18% (inactive)
same,inhibition,"[12]; measured here: with BGB IC20, at 0.5 µM",-2.45%
same,inhibition,"[12]; measured here: with BGB IC20, at 5 µM",5.78%
same,inhibition,"[12]; measured here: with cisplatin IC20, at 0.5 µM",-2.57%
same,inhibition,"[12]; measured here: with cisplatin IC20, at 5 µM",4.67%
same,inhibition,"[12]; single agent, at 5 µM",17.5%
same,inhibition,[13]; at 0.5 µM,-7.02% (inactive)
same,inhibition,"[13]; measured here: combination with BGB at IC20, at 0.5 µM",-19%
same,inhibition,"[13]; measured here: combination with cisplatin at IC20, at 0.5 µM",9.34%
same,inhibition,[14]; at 0.5 µM,0.58% (inactive)
same,inhibition,"[14]; measured here: combo with BGB at IC20, at 0.5 µM",5.69%
same,inhibition,"[14]; measured here: combo with cisplatin at IC20, at 0.5 µM",-1.93%
same,inhibition,[15]; at 0.5 µM,4.26% (inactive)
same,inhibition,"[15]; measured here: inhibition with BGB combination, at 0.05 µM",6.54%
same,inhibition,"[15]; measured here: inhibition with cisplatin combination, at 0.05 µM",-1.23%
same,inhibition,[16]; at 0.5 µM,-2.87% (inactive)
same,inhibition,"[16]; measured here: BGB combination, at 0.5 µM",-1.29%
same,inhibition,"[16]; measured here: BGB combination, at 5 µM",-9.17%
same,inhibition,"[16]; measured here: cisplatin combination, at 0.5 µM",-10.9%
same,inhibition,"[16]; measured here: cisplatin combination, at 5 µM",-5.06%
same,inhibition,[17]; at 0.5 µM,-1.11% (inactive)
same,inhibition,"[17]; cisplatin combination, at 0.5 µM",6.95%
same,inhibition,"[17]; cisplatin combination, at 5 µM",-101%
same,inhibition,"[17]; measured here: BGB IC40 combination 0.05 uM, at 0.05 µM",-16.8%
same,inhibition,"[17]; single agent, at 5 µM",4.66%
same,inhibition,[18]; at 0.5 µM,-6.23% (inactive)
same,inhibition,"[18]; cisplatin combo, at 5 µM",8.94%
same,inhibition,"[18]; measured here: BGB IC40 combination, at 0.05 µM",-10.5%
same,inhibition,[18]; [25],-26.7%
same,inhibition,"[18]; single agent, at 5 µM",14.2%
same,inhibition,[19],13.8% (inactive)
same,inhibition,[19]; measured here: with BGB IC20 combination,6.76%
